Records with an inconclusive call do not appear. Calls of active or inactive are those of the source. The call rests on the fitted dose curve; in most records, active means well fitted curve in the direction sought with a large enough effect in the repeat runs; inconclusive means weak or mixed curves; inactive means no such curve, though single readings can be large; an effect the other way counts as inactive or inconclusive.
Tests used:
[1] = qHTS RealTime-Glo MT Cell Viability Assay in HEK293 cells - 16 hour (AID 1224872); further: nearly all actives have a fitted effect of over 50% in size; further: potency means the concentration at half of the fitted maximal effect
Outline: (§1)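 Reads taken at 0, 8, 16, 24, 32 and 40 h from the same wells. HEK293 cells (600/well) carried RealTime-Glo reagents from seeding, with compound added after a 5 h settle at 37 C.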

[2] = qHTS RealTime-Glo MT Cell Viability Assay in HepG2 cells - 8 hour (AID 1224873); further: nearly all actives have a fitted effect of over 55% in size
Outline: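 Real-time viability: cells seeded at 600 per well together with NanoLuc and cell-permeant prosubstrate, compounds added after 5 h incubation. Luminescence tracked at 0, 8, 16, 24, 32 and 40 h of exposure.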

[3] = qHTS RealTime-Glo MT Cell Viability Assay in HEK293 cells - 40 hour (AID 1224874); details: RealTime-Glo luminescence; max response: stronger effect = lower value; further: nearly all actives have a fitted effect of over 50% in size; further: potency means the concentration at half of the fitted maximal effect
Outline: (§2)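 600 cells/well were plated with the nonlytic NanoLuc/prosubstrate reagent, pre-incubated 5 h, then given 23 nL of compound in DMSO. Incubation at 37 C for 40 h, with luminescence from viable-cell-reduced substrate read repeatedly from 0 h.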

[4] = A CellTox Green Cytotoxicity Assay to monitor cytotoxicity in HEK293 cells - 24 hour (AID 1224875); further: series mostly up to about 77 µM; nearly all actives have a fitted effect of over 45% in size
Outline: (§3)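 HEK293 cells, 600/well, were preincubated 5 hours and then exposed to compounds at 37 C for up to 40 hours. A cell-impermeant cyanine dye staining dead-cell DNA was read by fluorescence at 0, 8, 16, 24, 32 and 40 h time points.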

[5] = A CellTox Green Cytotoxicity Assay to monitor cytotoxicity in HepG2 cells - 16 hour (AID 1224876); further: nearly all actives have a fitted effect of over 45% in size; further: potency means the concentration at half of the fitted maximal effect
Outline: (§4)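 HepG2 cells, 600/well, preincubated 5 h with CellTox Green dye, then exposed to Tox21 compounds in DMSO at 37 C for up to 40 h. Dead-cell DNA fluorescence read at the indicated time point.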

[6] = qHTS RealTime-Glo MT Cell Viability Assay in HepG2 cells - 32 hour (AID 1224877); further: nearly all actives have a fitted effect of over 55% in size
Outline: (§5)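 HepG2 suspension premixed with RealTime-Glo reagents is plated at 600 cells per well and left 5 h at 37 C/5% CO2. Compounds in DMSO then go in, and bioluminescence reflecting viable cell number is recorded over 40 h.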

[7] = A CellTox Green Cytotoxicity Assay to monitor cytotoxicity in HepG2 cells - 24 hour (AID 1224878); further: nearly all actives have a fitted effect of over 45% in size; further: potency means the concentration at half of the fitted maximal effect
Outline: as §4

[8] = qHTS RealTime-Glo MT Cell Viability Assay in HEK293 cells - 0 hour (AID 1224880); further: top concentration of the series differs between compounds; nearly all actives have a fitted effect of over 45% in size
Outline: as §2

[9] = A CellTox Green Cytotoxicity Assay to monitor cytotoxicity in HEK293 cells - 32 hour (AID 1224881); further: nearly all actives have a fitted effect of over 40% in size; further: potency means the concentration at half of the fitted maximal effect
Outline: as §3

[10] = A CellTox Green Cytotoxicity Assay to monitor cytotoxicity in HepG2 cells - 0 hour (AID 1224882); further: nearly all actives have a fitted effect of over 35% in size
Outline: as §4

[11] = A CellTox Green Cytotoxicity Assay to monitor cytotoxicity in HEK293 cells - 8 hour (AID 1224884); further: nearly all actives have a fitted effect of over 35% in size
Outline: as §3

[12] = qHTS RealTime-Glo MT Cell Viability Assay in HepG2 cells - 16 hour (AID 1224885); further: nearly all actives have a fitted effect of over 50% in size
Outline: as §5

[13] = qHTS RealTime-Glo MT Cell Viability Assay in HEK293 cells - 24 hour (AID 1224886); further: nearly all actives have a fitted effect of over 50% in size; further: potency means the concentration at half of the fitted maximal effect
Outline: as §1

[14] = qHTS RealTime-Glo MT Cell Viability Assay in HEK293 cells - 8 hour (AID 1224887); further: nearly all actives have a fitted effect of over 50% in size; further: potency means the concentration at half of the fitted maximal effect
Outline: as §2

[15] = A CellTox Green Cytotoxicity Assay to monitor cytotoxicity in HEK293 cells - 16 hour (AID 1224888); further: nearly all actives have a fitted effect of over 35% in size
Outline: as §3

[16] = qHTS RealTime-Glo MT Cell Viability Assay in HepG2 cells - 0 hour (AID 1224889); further: nearly all actives have a fitted effect of over 50% in size; further: potency means the concentration at half of the fitted maximal effect
Outline: as §5

[17] = A CellTox Green Cytotoxicity Assay to monitor cytotoxicity in HepG2 cells - 8 hour (AID 1224890); further: nearly all actives have a fitted effect of over 45% in size
Outline: as §4

[18] = A CellTox Green Cytotoxicity Assay to monitor cytotoxicity in HepG2 cells - 40 hour (AID 1224879); further: nearly all actives have a fitted effect of over 40% in size; further: potency means the concentration at half of the fitted maximal effect
Outline: as §4

[19] = A CellTox Green Cytotoxicity Assay to monitor cytotoxicity in HepG2 cells - 32 hour (AID 1224883); further: nearly all actives have a fitted effect of over 50% in size; further: potency means the concentration at half of the fitted maximal effect
Outline: as §4
On the % scale 0 is the no-effect control and ±100 the full control effect.

c1cc2ccc3cccc4ccc(c1)c2c34
inactive: Potency [1] | Potency [2] | max response [3] -0.186% | Potency [4] | Potency [5] | Potency [6] | Potency [7] | Potency [8] | Potency [9] | Potency [10] | Potency [11] | Potency [12] | Potency [13] | Potency [14] | Potency [15] | Potency [16] | Potency [17]

CC1(C)CCC(Cc2ccc(Cl)cc2)C1(O)Cn1cncn1 (stereo unspecified)
inactive: Potency [4] | Potency [6] | Potency [8] | Potency [9] | Potency [10] | Potency [11] | Potency [15] | Potency [16]
active: Potency [1] 24.5 µM | Potency [3] 24.5 µM | Potency [5] 54.9 µM | Potency [18] 54.9 µM | Potency [19] 54.9 µM | Potency [13] 24.5 µM

CC(C)(C)C(O)C(Oc1ccc(Cl)cc1)n1cncn1 (stereo unspecified)
inactive: Potency [2] | Potency [4] | Potency [6] | Potency [8] | Potency [9] | Potency [10] | Potency [11] | Potency [12] | Potency [17]
active: Potency [3] 11 µM | Potency [7] 43.6 µM | Potency [18] 43.6 µM | Potency [19] 43.6 µM | Potency [13] 12.3 µM

O=[N+]([O-])C(Br)(CO)CO
inactive: Potency [4] | Potency [8] | Potency [9] | Potency [10] | Potency [11] | Potency [14] | Potency [16]

O=C1NCN(c2ccccc2)C12CCN(CCCOc1ccc(F)cc1)CC2
inactive: Potency [2] | Potency [4] | Potency [5] | Potency [6] | Potency [8] | Potency [9] | Potency [10] | Potency [11] | Potency [12] | Potency [14] | Potency [15] | Potency [16] | Potency [17]

Clc1ccc(C(OCCN2CCCCC2)c2ccccc2)cc1 (stereo unspecified)
inactive: Potency [2] | Potency [6] | Potency [10] | Potency [11] | Potency [12] | Potency [14] | Potency [15] | Potency [16] | Potency [17]

O=C(N[C@H](c1ccccc1)[C@@H]1CN2CCC1CC2)c1c(Cl)ccc(C(F)(F)F)c1Cl
inactive: Potency [2] | Potency [5] | Potency [10] | Potency [11] | Potency [12] | Potency [14] | Potency [16] | Potency [17]
active: Potency [1] 78.8 µM | Potency [3] 70.2 µM | Potency [18] 70.2 µM | Potency [9] 78.8 µM | Potency [13] 70.2 µM

[O-][Cl+]O
inactive: Potency [1] | Potency [2] | max response [3] 2.38% | Potency [4] | Potency [5] | Potency [6] | Potency [7] | Potency [18] | Potency [10] | Potency [19] | Potency [11] | Potency [12] | Potency [13] | Potency [14] | Potency [16] | Potency [17]

CC(C)(C)c1cc([N+](=O)[O-])cc([N+](=O)[O-])c1O
inactive: Potency [2] | Potency [4] | Potency [5] | Potency [7] | Potency [9] | Potency [10] | Potency [12] | Potency [14] | Potency [15]

C=CC[C@]1(O)CC[C@H]2[C@@H]3CCC4=CC(=O)CCC4=C3C=C[C@@]21C
inactive: Potency [4] | Potency [5] | Potency [7] | Potency [18] | Potency [8] | Potency [10] | Potency [19] | Potency [11] | Potency [15] | Potency [17]
active: Potency [1] 19 µM | Potency [3] 19 µM | Potency [13] 19 µM

O=S1OC[C@@H]2[C@H](CO1)[C@]1(Cl)C(Cl)=C(Cl)[C@@]2(Cl)C1(Cl)Cl (stereo partly specified)
inactive: Potency [8] | Potency [10] | Potency [16]

Clc1cccc2ccccc12
inactive: Potency [1] | Potency [2] | max response [3] -5.43% | Potency [5] | Potency [6] | Potency [7] | Potency [18] | Potency [8] | Potency [10] | Potency [19] | Potency [11] | Potency [12] | Potency [13] | Potency [14] | Potency [15] | Potency [17]

CS/C(C)=N/OC(=O)N(C)SN(C)C(=O)O/N=C(\C)SC
inactive: Potency [8] | Potency [10] | Potency [16]
active: Potency [1] 38.9 µM | Potency [3] 43.6 µM | Potency [7] 54.9 µM | Potency [18] 54.9 µM | Potency [9] 54.9 µM | Potency [19] 54.9 µM | Potency [13] 49 µM | Potency [14] 43.6 µM

Oc1ccc(Cl)c(Cl)c1Cl
inactive: Potency [2] | Potency [5] | Potency [6] | Potency [8] | Potency [9] | Potency [10] | Potency [11] | Potency [12] | Potency [14] | Potency [15] | Potency [16] | Potency [17]

CCOP(=S)(OCC)SCn1nnc2ccccc2c1=O
active: Potency [1] 21.9 µM | Potency [3] 19.5 µM | Potency [13] 21.9 µM | Potency [14] 21.9 µM | Potency [16] 24.5 µM
inactive: Potency [4] | Potency [5] | Potency [6] | Potency [7] | Potency [18] | Potency [8] | Potency [9] | Potency [10] | Potency [19] | Potency [11] | Potency [15] | Potency [17]

CC[C@H]1C[C@H]2[C@@H]3CCC4=CC(=O)CC[C@@H]4[C@H]3CC[C@]2(C)[C@H]1O
active: Potency [3] 23.9 µM | Potency [18] 21.3 µM
inactive: Potency [2] | Potency [4] | Potency [5] | Potency [6] | Potency [8] | Potency [10] | Potency [11] | Potency [12] | Potency [14] | Potency [15] | Potency [16] | Potency [17]

COCCOCCO
inactive: Potency [1] | Potency [2] | Potency [4] | Potency [5] | Potency [6] | Potency [7] | Potency [18] | Potency [8] | Potency [9] | Potency [10] | Potency [19] | Potency [11] | Potency [12] | Potency [13] | Potency [14] | Potency [15] | Potency [16] | Potency [17]

Source: PubChem BioAssay (Tox21)
